According to PubChem BioAssay (NCATS):
Inconclusive results are not listed. Calls of active or inactive are those of the source. The call rests on the fitted dose curve; in most records, active means well fitted inhibition curve with a large enough effect; inconclusive means small, poorly fitted or top-dose-only effect; inactive means flat fitted curve, though single readings scatter. Residues, ends and D or L forms follow the SMILES beside them. Peptide text beside a SMILES is read from it.

The molecules below were run on CRL-7250 (assay: qHTS assay to identify novel small-molecules to repurpose for Merkel cell carcinoma treatment (AID 1296009; further: nearly all actives have a fitted effect of over 60% in size)). Settings: MCC and control cell lines, CellTiter-Glo viability, 72 h; at 44.8 µM (top of the series) unless noted.
Outline: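 72 hr, 37 degree celsius; NPC 8-pt / MIPE 11-pt dose response; compound pinned in DMSO; CellTiter-Glo, 10 min RT, luminescence; normalized to no-cell and DMSO controls.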

SMILES	outcome
COc1ccccc1OCC(O)CO (configuration not stated)	inactive
O=C1CC(c2ccc(Cl)cc2)CC(=O)N1	inactive
Cc1c(C(=O)NCCO)[n+](=O)c2ccccc2n1[O-]	inactive
CCCCOCCOC(=O)c1cccnc1	inactive
Cc1cc(NS(=O)(=O)c2ccc(N)cc2)no1	inactive
CCNC(=O)[C@@H]1CCCN1C(=O)[C@H](CCCN=C(N)N)NC(=O)[C@H](CC(C)C)NC(=O)CNC(=O)[C@H](Cc1ccc(O)cc1)NC(=O)[C@H](CO)NC(=O)[C@H](Cc1c[nH]c2ccccc12)NC(=O)[C@H](Cc1cnc[nH]1)NC(=O)[C@@H]1CCC(=O)N1 (HELM PEPTIDE1{[Glp].H.W.S.Y.G.L.R.P.[CCN[*:1]]}$$$$V2.0)	inactive
N[C@@H](COP(=O)(O)O)C(=O)O	inactive [at 17.4 µM]
COc1ccc2c(c1)c(CC(=O)OC/C=C(\C)CC/C=C(\C)CCC=C(C)C)c(C)n2C(=O)c1ccc(Cl)cc1	inactive
CCOC(=O)/C=C(C)/C=C/C=C(C)/C=C/c1c(C)cc(OC)c(C)c1C	inactive
CC(C)NCC(O)c1ccc(NS(C)(=O)=O)cc1 (configuration not stated)	inactive
NC(=O)N1c2ccccc2C=Cc2ccccc21	inactive
CC(=O)OCC(=O)[C@@]1(O)[C@H](OC(C)=O)C[C@H]2[C@@H]3CCC4=CC(=O)C=C[C@]4(C)[C@@]3(F)[C@@H](O)C[C@@]21C	inactive
Cc1cccc(C)c1NC(=O)c1cc(S(N)(=O)=O)c(Cl)cc1O	inactive
O=C(O)Cn1c(=O)n(Cc2ccc(Br)cc2F)c(=O)c2ccc(Cl)cc21	inactive
COC(=O)[C@H](Cc1ccccc1)NC(=O)[C@@H](N)CC(=O)O (H-Asp-Phe-OMe)	inactive
NC(=O)NC1NC(=O)NC1=O (configuration not stated)	inactive
COC(=O)[C@@H]1[C@H]2C[C@H]3c4[nH]c5ccccc5c4CCN3C[C@@H]2CC[C@@H]1O	inactive
C[N+]1(C)[C@@H]2CC(OC(=O)[C@H](CO)c3ccccc3)C[C@H]1[C@@H]1O[C@@H]12 (some centres not stated)	inactive
CN(c1nccc(=O)[nH]1)C1CCN(c2nc3ccccc3n2Cc2ccc(F)cc2)CC1	inactive

SMILES	outcome
CC(=O)OCC(=O)[C@@]1(OC(C)=O)[C@@H](C)C[C@H]2[C@@H]3C[C@H](F)C4=CC(=O)C=C[C@]4(C)[C@@]3(F)[C@@H](O)C[C@@]21C	inactive
CCC(Cc1c(I)cc(I)c(N)c1I)C(=O)O (configuration not stated)	inactive
COC(=O)CCCCC(CCSS/C(CCO)=C(\C)N(C=O)Cc1cnc(C)nc1N)SC(C)=O (configuration not stated)	inactive
Cc1ncc([N+](=O)[O-])n1CC(C)O (configuration not stated)	inactive
CC(=O)O[C@]1(C(C)=O)CC[C@H]2[C@@H]3C[C@H](C)C4=CC(=O)CC[C@]4(C)[C@H]3CC[C@@]21C	inactive
CC(CN(C)C)C(C)(O)Cc1ccc(Cl)cc1 (configuration not stated)	inactive
O=c1cc(O)c(Cl)c[nH]1	inactive
CC(C)(C)NCC(O)COc1ccc(NC(=O)NC2CCCCC2)cc1 (configuration not stated)	inactive
COc1cc(OC)c(C(=O)CCCN2CCCC2)c(OC)c1	inactive
CC(C)Cn1cnc2c(N)nc3ccccc3c21	inactive [at 17.4 µM]
CC1(C)Oc2ccc(C#N)cc2[C@@H](N2CCCC2=O)[C@@H]1O	inactive
CC[N+](CC)(CCNC(=O)C(=O)NCC[N+](CC)(CC)Cc1ccccc1Cl)Cc1ccccc1Cl	inactive
Cc1onc(-c2c(Cl)cccc2Cl)c1C(=O)Cl	inactive
Cc1nc(-c2ccc(Cl)cc2)oc1COC(C)(C)C(=O)O	inactive
Cc1cc(O)c2c(O)c3c(O)cccc3cc2c1	inactive
O=C(C1CCCCC1)N1CC(=O)N2CCCc3ccccc3C2C1 (configuration not stated)	inactive
O=C1O[C@H](CO)[C@@H](O)[C@H](O)[C@H]1O	inactive
C[C@](N)(Cc1ccc(O)cc1)C(=O)O	inactive [at 4.96 µM]
